# VDR inh: inhibitors of human vitamin D receptor | P11473 | VDR-SRC2-3 peptide fluorescence polarization, 2 h | Potency, µM, actives largely listed as inhibitors | 0.93% of 400,000 active | AID 504847
# Target sequence (P11473 whole entry, looked up): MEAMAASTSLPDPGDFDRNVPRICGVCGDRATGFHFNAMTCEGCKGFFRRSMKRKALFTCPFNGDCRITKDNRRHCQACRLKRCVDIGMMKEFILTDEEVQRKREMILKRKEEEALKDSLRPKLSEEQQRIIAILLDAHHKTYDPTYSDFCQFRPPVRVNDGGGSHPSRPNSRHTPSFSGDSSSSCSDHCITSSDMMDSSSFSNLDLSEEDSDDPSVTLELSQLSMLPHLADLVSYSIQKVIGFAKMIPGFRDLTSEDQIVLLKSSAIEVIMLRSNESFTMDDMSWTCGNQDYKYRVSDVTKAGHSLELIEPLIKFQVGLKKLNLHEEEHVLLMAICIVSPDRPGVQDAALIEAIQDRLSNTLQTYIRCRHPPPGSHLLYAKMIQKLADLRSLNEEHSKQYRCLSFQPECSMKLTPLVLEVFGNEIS
#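 Compounds are added to VDR with labelled SRC2-3 coactivator peptide and held 2 h at room temperature. Inhibition of the VDR–peptide interaction is then read as a change in fluorescence polarization.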
# KAT2A inh: inhibitors of human GCN5L2 histone acetyltransferase. Q92830. GCN5L2 HAT assay, ThioGlo1 CoA-SH fluorescence. Potency, µM (doses to about 58.9 µM), usual class: inhibitors. 0.21% of 390,000 active
#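 Titration-based screen in which CoA formation is detected via maleimide probe ThioGlo1 (50uM) turning fluorescent on thiol reaction; substrates H3(1-25) 75uM and acetyl-CoA 70uM, GCN5L2 20nM, 20 min incubation at room temperature.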
# TDP1 inh: blocks human tyrosyl-DNA phosphodiesterase 1; 0.28% of 350,000 active; AID 485290; Potency, µM (series often up to 130 µM), hits mostly inhibitors; recombinant TDP1, AlphaScreen DNA substrate cleavage; note: nearly all actives have a fitted effect of over 40% in size
#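 E. coli-derived human Tdp1, 1 nM final. Cpd preinc 15 min RT; substrate 15 nM final, 5 min RT; AS bead mix 10 ug/ml final, 10 min RT. Signal loss = tyrosine-FITC cleavage. No-enzyme wells = max signal.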
# PLK1 PBD block: inhibitors of human PLK1 polo-box domain binding | 2.8% of 360,000 active | P53350 | Potency, µM, hits mostly inhibitors | Plk1 PBD binding of FITC phosphopeptide, fluorescence polarization; note: series mostly up to about 57 µM; nearly all actives have a fitted effect of over 65% in size
# TDP1 cell noCPT: qHTS for Inhibitors of human tyrosyl-DNA phosphodiesterase 1 (TDP1): qHTS in cells in absence of CPT; AID 686978, 2013; Potency, µM (series often up to 46.2 µM), usual class: inhibitors; 15% of 420,000 active; DT40 Tdp1-/- hTDP1 cells, no CPT, ATP luminescence, 48 h; note: nearly all actives have a fitted effect of over 55% in size
#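 Cells were dispensed at 400 per well, compounds added by pin tool, plates incubated ≥48 hr at 37 °C, then CellTiter-Glo added for 30 min at room temperature before luminescence reading. Line: DT40 Tdp1-/- complemented with hTDP1; camptothecin omitted.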
# TDP1 cell CPT: growth inhibition of DT40 Tdp1-/-;hTDP1 cells with camptothecin (screen for TDP1 inhibitors); chicken DT40 Tdp1-/-;hTDP1 cells + 20 nM CPT, ATP luminescence, 48 h; 12% of 420,000 active; Potency, µM (top dose mostly 46.2 µM), usual class: inhibitors; note: nearly all actives have a fitted effect of over 55% in size
#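 Chicken DT40 Tdp1-/- cells stably complemented with human TDP1 were seeded at 400 cells/well in medium containing 20 nM camptothecin, exposed to pin-transferred compounds, and grown at 37 °C for at least 48 hr. Viability was read as ATP luminescence.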
# Hits are given with their value; – = inactive; ? = inconclusive; · = no result given; [ ] = another dose, or the depositor's remark. The list is not random: actives were taken first. Their share in the collection is about 18%. Calls come from the whole dose curve; as a rule, active = well fitted curve in the direction sought with a large enough effect; inconclusive = small, poorly fitted or top-dose-only effect, or another doubt; inactive = no such curve, though single readings can be large; an effect the other way counts as inactive or inconclusive.
SMILES,VDR inh,KAT2A inh,TDP1 inh,PLK1 PBD block,TDP1 cell noCPT,TDP1 cell CPT
COc1cccc2c(=O)cc(C)n(CC(=O)Nc3ccc(C)c(C)c3)c12,–,–,–,–,15µM,?
Cc1ccc(C)c(N2CCN(C(=O)c3cc(S(=O)(=O)N4CCCCCC4)cn3C)CC2)c1,–,–,–,·,?,?
COc1ccccc1/C=C/C(=O)/C=C/c1ccccc1O,–,–,–,–,2.9µM,2.9µM
Cc1ccccc1Oc1ccc2c(c1)[C@@H]1C[C@H](N(C)C(=S)Nc3ccc(F)cc3)[C@H]([C@H](C)O)C(=O)N1CC2,·,·,·,–,?,20.6µM
COC(=O)Cc1ccc(N(Cc2ccccc2F)S(=O)(=O)c2ccc(C)cc2)cc1,–,–,–,–,18µM,21µM
COc1ccc(OCCN2CCC(C(=O)NC(c3ccc(Cl)cc3)c3ncccc3C)CC2)cc1 (configuration not stated),·,·,·,–,?,23µM
O=C(/C=C/[C@H]1O[C@@H](n2ccc(=O)[nH]c2=O)[C@H](O)[C@@H]1O)NCCN1CCCC1,·,·,·,–,–,–
Cc1nc(N2CCN(S(=O)(=O)c3cccs3)CC2)c2c(-c3ccccc3)c(C)sc2n1,·,·,·,–,13µM,?
COc1ccc2c(CNCc3cccs3)c(C(=O)O)n(Cc3cccc(F)c3)c2c1,–,–,–,·,?,–
COc1cccc(/C=C/C(=O)c2ccc(NS(=O)(=O)c3ccc(C)cc3)cc2)c1,?,–,–,–,21µM,18µM
Cc1ccc(NC(=O)CSc2nc3ccccc3c(=O)n2CCCC(=O)N2CCCC2)cc1,–,–,–,–,21µM,18µM
COc1ccccc1NC(=O)CSc1ccc(-c2ccc(-n3cccn3)cc2)nn1,–,–,–,–,18.4µM,?
Cc1ccc(C)c(C(=O)CSc2nc3cc(C(=O)NC4CCCC4)ccc3c(=O)n2CC2CCCO2)c1 (configuration not stated),–,–,–,·,8.2µM,18µM
Cn1cc(S(=O)(=O)N2CCCCC2)cc1C(=O)N1CCN(c2ccc(F)cc2)CC1,–,–,–,·,?,?
C=CCn1c(N)c(C(=O)NCCC2=CCCCC2)sc1=S,?,?,–,7.52µM,?,–
O=C(O)[C@@H]1[C@H]2C[C@H]3c4[nH]c5ccccc5c4CCN3C[C@@H]2CC[C@@H]1O,–,–,·,–,–,–
COc1ccc(C(=O)NNC(=S)NC(=O)/C=C/c2cccs2)cc1,–,–,–,–,?,?
O=C(c1cccc(Cl)c1)N1CCn2c1nc1ccccc12,–,–,–,–,–,–
COc1cc(CNC(=O)c2cc3n(n2)CCCN(Cc2ccc(C)cc2)C3=O)cc(OC)c1OC,–,–,–,·,?,?
CCOC(=O)N(C)C[C@H]1OCc2cnnn2CCCC(=O)N([C@H](C)CO)C[C@H]1C,·,·,·,–,–,–
CCOC(=O)CN(c1ccccn1)S(=O)(=O)c1ccccc1,–,–,–,–,–,–
NC(N)=NC(=O)c1nc(Cl)c(N2CCCCCC2)nc1N,–,–,–,–,7.08µM,7.08µM
Cc1cccc(C)c1OCc1nnc(SCC(=O)Nc2nccs2)n1-c1ccccc1,–,·,–,–,5.8µM,?
O=c1ccc2c([nH]1)CCCCCCCCCC2,–,–,·,–,–,–
O=C(CN(c1ccccc1)S(=O)(=O)c1ccc(F)cc1)NCc1cccs1,–,–,–,–,–,–
SMILES,VDR inh,KAT2A inh,TDP1 inh,PLK1 PBD block,TDP1 cell noCPT,TDP1 cell CPT
CCOC(=O)c1nc(Nc2ccc(C(=O)OC(C)C)cc2)c2ccccc2n1,–,–,·,·,4.11µM,5.17µM
CCOC(=O)[C@@H]1[C@H]2COc3ccccc3[C@@H]2N2C(=O)N(c3ccc(OC)cc3)C(=O)[C@@]12C,–,–,·,–,?,–
CCc1ccc(-n2nc(CO)c(C(=O)NCc3ccccn3)n2)cc1,–,–,–,·,?,?
Cc1ncc(CO)n1Cc1ccc(Cl)cc1,·,·,·,–,–,–
CC(C)CC(=O)NC(NC(=S)Nc1sc2c(c1C#N)CCCC2)C(Cl)(Cl)Cl (configuration not stated),–,–,–,–,?,16.4µM
Cc1ccc(-c2nc3c4ccccc4n(CC(=O)N4CCN(c5ccccc5F)CC4)c(=O)n3n2)cc1,–,–,–,·,–,–
COc1ccc(-c2c[n+](CC(=O)c3cccs3)c3n2CCC3)cc1,–,–,·,–,16µM,26µM
O=C(Cc1ccccc1)CC(CC(=O)c1ccccc1)c1ccccc1 (configuration not stated),·,·,·,–,23µM,16µM

# Compound activity (PubChem BioAssay)
